The values that follow come from the supplement of paper PMC7156485.
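Further: TDF denotes transformed human dermal fibroblasts of mesenchymal origin.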

This assay concerns HCC1569. As to the kind of experiment: cell number relative to DMSO (% of DMSO); higher = more cells (less growth inhibition / toxicity). To be noted: concentration: 10 µM; 24 h. The essentials:
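In 384-well plates holding 800 HCC1569 or TDF cells per well in RPMI with 10% FBS, compounds were tested at 10 µM for 24 h at 37 °C in triplicate. Fixation used 3.7% formaldehyde. Staining used a rabbit anti-H1.0 antibody with an AlexaFluor 647 secondary, plus DAPI. Each value, H1.0 nuclear intensity or cell number, is a median of replicates shown as percent of the plate control, and HCC1569 values were smoothed for positional effects.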
`CSc1nc(-c2ccnc(NC(C)c3ccccc3)c2)c(-c2ccc(F)cc2)[nH]1` (stereo not drawn) [p38 MAP Kinase Inhibitor III] had a cell number of 94.8.

As for `CC(C)NCC(O)COc1ccc(CCOCC2CC2)cc1.Cl` (stereo not drawn) [Betaxolol.HCl], the cell number was determined as 103.

Regarding `O=C(O)CO.[NH2-].[NH2-].[Pt+2]` [Nedaplatin], the cell number is 94.6.

Compound `CCCc1c(OCCCCc2nn[nH]n2)ccc(C(C)=O)c1O` registered a cell number of 104.

For `Cl.NC(CO)C(=O)NNCc1ccc(O)c(O)c1O` (stereo not drawn) [Benserazide hydrochloride], the cell number came to 91.1.

The compound `CCCCCCCCC=CCCCCCCCCCCC(=O)O` [12(Z) Heneicosenoic acid] had a cell number of 103.

Compound `CC1(C)C(=O)N(CCN2CCC(C(=O)c3ccc(F)cc3)CC2)c2ccccc21.Cl` [LY-310,762 hydrochloride] showed a cell number of 101.

As to `CN(C)CCCN1c2ccccc2Sc2ccc(Cl)cc21.Cl` [Chlorpromazine.HCl], the cell number was determined as 96.5.

`O=C1Nc2ccc(Cl)cc2C(C#CC2CC2)(C(F)(F)F)O1` (stereo not drawn) [Efavirenz] yielded a cell number of 101.

For `N[C@H](CO)C(=O)O` [D-Serine], the cell number is 104.

For the compound `NCC(O)c1ccc(O)c(O)c1.O=C(O)C(O)C(O)C(=O)O` (stereo not drawn) [L(-)-Norepinephrine bitartrate], the cell number is 109.

Turning to `COc1ccc(S(=O)(=O)Nc2nc(-c3cccc([N+](=O)[O-])c3)cs2)cc1OC`, the cell number amounted to 102.

For `CC(=O)OC1CCC2(C)C(C1)C(OC(C)=O)CC1C2CC2C3CN4CC(C)CCC4C(C)C3CCC21O` (stereo not drawn) [Diacetylkorseveriline], the cell number is 101.

`CN1CCN(c2nc3cc(C(F)(F)F)ccc3n3cccc23)CC1.O=C(O)C=CC(=O)O`: the cell number turned out to be 99.3.

Regarding `CC(C)(ON=C(C(=O)NC1C(=O)N2C(C(=O)[O-])=C(C[n+]3ccccc3)CSC12)c1csc(N)n1)C(=O)O` (stereo not drawn) [Ceftazidime], the cell number was determined as 103.

`CNC(=O)C1OC(n2cnc3c(NCc4ccc(N)cc4)ncnc32)C(O)C1O` (stereo not drawn) returned a cell number of 99.9.

Regarding `C[N+](C)(C)CCC(=O)c1cccc2ccccc12.[I-]` [2-(alpha-Naphthoyl)ethyltrimethylammonium iodide], the cell number turned out to be 92.7.

For `CN(C)CCC(c1ccc(Br)cc1)c1ccccn1.O=C(O)C=CC(=O)O` (racemic), the cell number was 101.

As for `COc1ccc(CN2CCN(C(c3ccc(F)cc3)c3ccc(F)cc3)CC2)c(OC)c1OC` [Lomerizine], the cell number worked out at 102.

`Nc1c2c(nc3ccccc13)CCCC2O.O=C(O)C=CC(=O)O` (stereo not drawn) [Hydroxytacrine]: the cell number worked out at 106.

Take `CCC1OC(=O)C(C)C(OC2CC(C)(OC)C(O)C(C)O2)C(C)C(OC2OC(C)CC(N(C)C)C2O)C(C)(OC)CC(C)C(=O)C(C)C(O)C1(C)O` (stereo not drawn) [Clarithromycin]: the cell number was 98.4.

For `CC(C)=CCCC(C)=CCCC(C)=CCSc1ccccc1C(=O)O` [Farnesylthiosalicylic acid], the cell number turned out to be 93.9.

For `COc1ccc2c(c1)CC[C@@H]1[C@@H]2CC[C@]2(C)[C@@H](NCCCCCCN3C(=O)C=CC3=O)CC[C@@H]12.O`, the cell number came out at 97.6.

`C#CCN(C)Cc1ccccc1.Cl` [Pargyline hydrochloride] gave a cell number of 114.

Turning to `CC1(COc2ccc(CC3SC(=O)NC3=O)cc2)CCCCC1` (stereo not drawn) [Ciglitizone], the cell number is 102.

`CC(C)C[C@H](NC(=O)C(O)[C@H](N)Cc1ccc([N+](=O)[O-])cc1)C(=O)O.Cl` (stereo partly drawn) registered a cell number of 104.

As for `CC(=O)SCC(Cc1ccccc1)C(=O)NCC(=O)OCc1ccccc1` (stereo not drawn) [Racecadotril], the cell number came to 103.

For the compound `CC(C)(C)NCC(O)c1ccc(O)c(CO)c1.CC(C)(C)NCC(O)c1ccc(O)c(CO)c1.O=S(=O)(O)O` (stereo not drawn) [Albuterol hemisulfate], the cell number turned out to be 99.8.

Take `COC1(C2=NCCN2)COc2ccccc2O1.Cl` (stereo not drawn): the cell number is 104.

Consider `Cn1c(NCCN(CCO)CCCc2ccc([N+](=O)[O-])cc2)cc(=O)n(C)c1=O` [Nifekalant], for which the cell number is 101.

For the compound `CCCCCCCCCCCCCC(=O)O` [Tetradecanoic acid], the cell number stood at 99.4.

As to `CN(Cc1cnc2nc(N)nc(N)c2n1)c1ccc(C(=O)NC(CCC(=O)O)C(=O)O)cc1` (single isomer, unassigned; (-)) [(-)Amethopterin], the cell number was 96.4.

In turn, `Nc1nc(N)c2nc(CNc3ccc(C(=O)NC(CCC(=O)O)C(=O)O)cc3)cnc2n1` (stereo not drawn) [Aminopterin] showed a cell number of 80.8.
